Drawing on PubChem BioAssay AID1510 (The Scripps Research Institute Molecular Screening Center, 2009), this text covers inhibition for 36 compounds.

Out of some 220,000 compounds screened, about 570 (0.26%) were called active. No stated cut-off is given here; in the data, active means inhibition above about 29%; inactive means the rest. The sample as a whole holds a higher share of actives than the screen did.

This assay deals with Sphingosine 1-phosphate receptor 4 (Homo sapiens) (UniProt O95977). Put plainly: blockers of human S1P4 receptor – cell-based, primary screen (AID 1510).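 Further: 0% = wells stimulated with agonist and 100% = vehicle wells without agonist.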 The settings on record: S1P4-expressing cells, antagonist mode, reporter read-out; at 4.98 µM; stronger effect = higher value.
Sequence of Sphingosine 1-phosphate receptor 4 (Homo sapiens) (O95977 whole entry, looked up): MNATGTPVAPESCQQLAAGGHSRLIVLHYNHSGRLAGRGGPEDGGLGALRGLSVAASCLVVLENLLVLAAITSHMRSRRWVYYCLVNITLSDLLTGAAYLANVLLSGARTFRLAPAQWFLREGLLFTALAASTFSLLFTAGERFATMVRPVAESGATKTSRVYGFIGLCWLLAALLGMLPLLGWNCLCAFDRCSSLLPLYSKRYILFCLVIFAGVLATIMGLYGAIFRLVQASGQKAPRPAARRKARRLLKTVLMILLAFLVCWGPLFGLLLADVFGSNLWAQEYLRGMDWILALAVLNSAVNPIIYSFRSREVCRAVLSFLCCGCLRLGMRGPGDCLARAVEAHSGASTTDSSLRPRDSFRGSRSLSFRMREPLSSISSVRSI
Turning to `O=C(NC(Nc1nc2ccc([N+](=O)[O-])cc2s1)(C(F)(F)F)C(F)(F)F)c1ccccc1`, the inhibition – broadly, the change of the read-out against control, counted positive when it falls – was 41.2% (active).
Take `Cc1nc2ccccc2n1CC(=O)N/N=C/c1cccs1`: the inhibition was -34.3% (inactive).
As to `CC1CCCC(NC(=O)c2cccc(N3CCCC3=O)c2)C1C` (stereo unspecified), the inhibition is -7.04% (inactive).
Take `COc1ccc2c(c1OC)C(=O)OC2Nc1nc(-c2ccccc2)cs1` (stereo unspecified): the inhibition is 22.8% (inactive).
In the case of `CCOC(=O)Cc1csc(NC(=O)CSc2ccc(Br)cc2)n1`, the inhibition was -7.78% (inactive).
Consider `C[C@H](NC(=O)OC(C)(C)C)c1nnc(SCC(N)=O)o1`, for which the inhibition is -7.8% (inactive).
With `NC(=O)COC(=O)c1cc(S(=O)(=O)N2CCN(c3ccccc3)CC2)ccc1Cl`, the inhibition is -4.86% (inactive).
Consider `O=C(Nc1ccc(F)cc1)N1CCN(c2ccc(F)cc2)CC1`, for which the inhibition was -44% (inactive).
Regarding `Cc1ccc(C(=O)Nc2sc(Cc3ccc4c(c3)OCO4)c(C)c2C(N)=O)cc1`, the inhibition is -11.1% (inactive).
`COc1cc2c(cc1O)[C@H](Cc1ccc(Oc3cc(C[C@@H]4NCCc5cc(OC)c(O)cc54)ccc3O)cc1)NCC2`: the inhibition was -13.1% (inactive).
In the case of `COc1ccc(C(=O)NCc2nnc(SCCOc3ccccc3)n2C)cc1`, the inhibition was -1.19% (inactive).
`COc1ccc(NC(=O)COC(=O)c2ccncc2)c(OC)c1`: the inhibition was -5.29% (inactive).
Turning to `O=C(CSc1ncn[nH]1)Nc1nc(-c2cccc([N+](=O)[O-])c2)cs1`, the inhibition is 0.29% (inactive).
Under `Cc1cc(=O)n2[nH]c(-c3sccc3-n3c(C)ccc3C)cc2n1` stands -27% (inactive).
As to `CCNC(=O)COC(=O)CCNC(=O)c1cccc(C)c1`, the inhibition is -16.4% (inactive).
Take `CC(C)(C)c1ccc(/C=C2\Oc3c(ccc(O)c3CN3CCN(CCO)CC3)C2=O)cc1`: the inhibition is 12.8% (inactive).
Regarding `COC(=O)C1=C(Nc2ccc(C)cc2)C=C(C)C(C(=O)OC)C1c1ccc(F)cc1` (stereo unspecified), the inhibition was -18% (inactive).
In the case of `O=C(Nc1ccccc1)OCc1cc(-c2ccc(Cl)cc2)on1` it was -6.25% (inactive); in that of `CCC(C)(C)NC(=O)C(c1ccc(O)cc1)N(C(=O)Cn1nnc2ccccc21)c1ccc(NC(C)=O)cc1` (stereo unspecified), -9.34% (inactive); in that of `CSc1cccc(NC(=O)C2CCCN2S(=O)(=O)c2ccc3c(c2)CCC(=O)N3)c1` (stereo unspecified), -15% (inactive).
Under `N#Cc1c(-c2cccs2)nc(SCC(=O)c2ccc(Br)cc2)[nH]c1=O` stands 15.8% (inactive).
Take `O=C(NCCCc1ccccc1)C1CCC(CNc2c(N3CCCCC3)c(=O)c2=O)CC1` (stereo unspecified): the inhibition is 0.07% (inactive).
Consider `Cc1cc(C(=O)Nc2c(C)n(C)n(-c3ccccc3)c2=O)cs1`, for which the inhibition was -8.59% (inactive).
In the case of `FC(F)Oc1ccccc1NC(=S)Nc1cccc(Cl)c1Cl`, the inhibition was 5.26% (inactive).
Consider `Cc1ccc(SC(CC(=O)c2ccc(C(C)(C)C)cc2)C(=O)O)cc1` (stereo unspecified), for which the inhibition is 26% (inactive).
In the case of `O=C(Nc1ccc(Cl)cc1)Nc1ccc(C(=O)N2CCOCC2)cc1` it was 6.4% (inactive); in that of `O=C(CCN1C(=O)C2C3C=CC(C3)C2C1=O)Oc1ccc2ccccc2c1` (stereo unspecified), 0.5% (inactive); in that of `CC(C)N(C)C(=O)CCc1nnc(CCc2c[nH]c3ccccc23)o1`, -1.14% (inactive).
As for `CC(=O)c1c(-c2ccccc2)c2ccccc2[nH]c1=O`, the inhibition was -27.5% (inactive).
Under `Cc1ccc(Oc2cc(NC(=O)CCCn3nc(C)c([N+](=O)[O-])c3C)cc([N+](=O)[O-])c2)cc1` stands -12.2% (inactive); under `O=c1c2cc3c(=O)n(CC4CCCO4)c(=O)c3cc2c(=O)n1CC1CCCO1` (stereo unspecified), 1.15% (inactive); under `O=C(NCCOc1ccccc1Cl)C(=O)Nc1ccccc1`, -2.25% (inactive).
Under `CC(C)Sc1nnc([C@H](Cc2ccccc2)NC(=O)OC(C)(C)C)o1` stands -0.59% (inactive).
`CC(C)c1ccc(NC(=O)CCN2C(=O)c3ccc([N+](=O)[O-])cc3C2=O)cc1`: the inhibition is -5.92% (inactive).
Under `CN(C)c1ccc(/C=C/C(=O)c2ccc(O)cc2)cc1[N+](=O)[O-]` stands 6.74% (inactive); under `CCCCCC1CCC(c2nnc(SCC(C)=O)o2)CC1` (stereo unspecified), -13.8% (inactive).
